The supplement of paper PMC8728848
Only a selection was taken, and the strongest signals are over-represented in it overall.

What was measured:
Experiment in all cases: glycan array binding signal (z-score within array); higher = stronger binding
Conditions in all cases: glycan notation: IUPAC condensed, linker removed
[1] = molecular target: Gal(b1-4)GlcNAc(b1-3)Gal(b1-3)GalNAc
Method in brief: (§1)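 From the Consortium for Functional Glycomics database, 3228 arrays were curated, keeping only those whose protein sequence was available. Binding is given as a within-array Z-score averaged across arrays sharing a protein sequence and across linkers. Negative Z-scores can be read as non-binding.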

[2] = molecular target: Gal(b1-4)GlcNAc(b1-3)Gal(b1-4)Glc
Method in brief: as §1

[3] = molecular target: Gal(b1-4)GlcNAc(b1-3)Gal(b1-4)GlcNAc(b1-3)Gal(b1-4)GlcNAc(b1-3)Gal(b1-4)GlcNAc(b1-3)Gal(b1-4)GlcNAc(b1-2)[Gal(b1-4)GlcNAc(b1-3)Gal(b1-4)GlcNAc(b1-3)Gal(b1-4)GlcNAc(b1-3)Gal(b1-4)GlcNAc(b1-3)Gal(b1-4)GlcNAc(b1-6)]Man(a1-6)[Gal(b1-4)GlcNAc(b1-3)Gal(b1-4)GlcNAc(b1-3)Gal(b1-4)GlcNAc(b1-3)Gal(b1-4)GlcNAc(b1-3)Gal(b1-4)GlcNAc(b1-2)Man(a1-3)]Man(b1-4)GlcNAc(b1-4)[Fuc(a1-6)]GlcNAc
Method in brief: as §1

[4] = molecular target: Gal(b1-4)GlcNAc(b1-6)[Gal(b1-4)GlcNAc(b1-3)]GalNAc
Method in brief: as §1

Gal6S(b1-4)Glc6S = molecular target: Gal6S(b1-4)Glc6S
Method in brief: as §1

[5] = molecular target: GalNAc(b1-3)Gal(a1-4)Gal(b1-4)GlcNAc(b1-3)Gal(b1-4)Glc
Method in brief: as §1

[6] = molecular target: GalNAc(b1-4)GlcNAc(b1-2)Man(a1-3)[GalNAc(b1-4)GlcNAc(b1-2)Man(a1-6)]Man(b1-4)GlcNAc(b1-4)GlcNAc
Method in brief: as §1

Glc(b1-4)Glc = molecular target: Glc(b1-4)Glc
Method in brief: as §1

[7] = molecular target: GlcNAc(a1-4)Gal(b1-4)GlcNAc(b1-3)Gal(b1-4)[Fuc(a1-3)]GlcNAc(b1-3)Gal(b1-4)[Fuc(a1-3)]GlcNAc
Method in brief: as §1

[8] = molecular target: GlcNAc(b1-2)[GlcNAc(b1-4)]Man(a1-3)[GlcNAc(b1-4)][GlcNAc(b1-2)[GlcNAc(b1-6)]Man(a1-6)]Man(b1-4)GlcNAc(b1-4)GlcNAc
Method in brief: as §1

[9] = molecular target: GlcNAc(b1-3)Gal(b1-4)GlcNAc(b1-3)Gal(b1-4)GlcNAc(b1-3)GalNAc
Method in brief: as §1

[10] = molecular target: Neu5Ac(a2-3)Gal(b1-3)GalNAc(b1-3)Gal(a1-4)Gal(b1-4)Glc
Method in brief: as §1

[11] = molecular target: Neu5Ac(a2-3)Gal(b1-3)GlcNAc(b1-3)GalNAc
Method in brief: as §1

[12] = molecular target: Neu5Ac(a2-3)Gal(b1-4)GlcNAc(b1-2)[Neu5Ac(a2-3)Gal(b1-4)GlcNAc(b1-6)]Man(a1-6)[Neu5Ac(a2-3)Gal(b1-4)GlcNAc(b1-2)Man(a1-3)]Man(b1-4)GlcNAc(b1-4)GlcNAc
Method in brief: as §1

[13] = molecular target: Neu5Ac(a2-3)Gal(b1-4)GlcNAc(b1-3)Gal(b1-4)GlcNAc(b1-3)Gal(b1-4)GlcNAc(b1-2)Man(a1-3)[Neu5Ac(a2-3)Gal(b1-4)GlcNAc(b1-3)Gal(b1-4)GlcNAc(b1-3)Gal(b1-4)GlcNAc(b1-2)Man(a1-6)]GalNAc
Method in brief: as §1

[14] = molecular target: Neu5Ac(a2-3)[GalNAc(b1-4)]Gal(b1-4)Glc
Method in brief: as §1

[15] = molecular target: Neu5Ac(a2-6)Gal(b1-4)GlcNAc(b1-2)Man(a1-3)[Man(a1-6)]Man(b1-4)GlcNAc(b1-4)GlcNAc
Method in brief: as §1

[16] = molecular target: Neu5Ac(a2-6)Gal(b1-4)GlcNAc(b1-2)Man(a1-3)[Neu5Ac(a2-3)Gal(b1-4)GlcNAc(b1-2)Man(a1-6)]Man(b1-4)GlcNAc(b1-4)GlcNAc
Method in brief: as §1

[17] = molecular target: Neu5Ac(a2-6)Gal(b1-4)GlcNAc(b1-2)[Neu5Ac(a2-6)Gal(b1-4)GlcNAc(b1-4)]Man(a1-3)[GlcNAc(b1-4)][Neu5Ac(a2-6)Gal(b1-4)GlcNAc(b1-2)[Neu5Ac(a2-6)Gal(b1-4)GlcNAc(b1-6)]Man(a1-6)]Man(b1-4)GlcNAc(b1-4)GlcNAc
Method in brief: as §1

[18] = molecular target: Neu5Ac(a2-6)Gal(b1-4)GlcNAc(b1-3)Gal(b1-4)GlcNAc(b1-3)GalNAc
Method in brief: as §1

[19] = molecular target: Neu5Ac(a2-6)Gal(b1-4)GlcNAc(b1-6)[Gal(b1-3)GlcNAc(b1-3)]Gal(b1-4)Glc
Method in brief: as §1

[20] = molecular target: Neu5Ac(a2-6)Gal(b1-4)GlcNAc(b1-6)[Gal(b1-3)]GalNAc
Method in brief: as §1

[21] = molecular target: Neu5Ac(a2-8)Neu5Ac(a2-8)Neu5Ac(a2-8)Neu5Ac(a2-3)[GalNAc(b1-4)]Gal(b1-4)Glc
Method in brief: as §1

[22] = molecular target: Neu5Gc(a2-8)Neu5Gc(a2-3)Gal(b1-4)GlcNAc
Method in brief: as §1

B1: PX14343C-bfa-541-26-541 (Bacteroides fragilis) (protein)
chain: KAPLDEIADDSFWSDETLVKYYVNDLYSEISVDGLQLQENRSDNSVSAQRDKYRASWFKFNYDMVSASDPQDDDVWEDYYVKVRKCNRFFERIGTSTIEESEKSRLTGEVHFLRAMFYFEMVKRYGGVILLDKVLTMEDNWEIPRSSEKECYDFILEDLKKATEMLPASYGSREKGRATKGAAYALKSRVELYDKRYEDVIKSCAEVYKLGYELVDGTTPEKYRSIWWTTNKDNKEIIFDVQYKSPDVYNNMMVCNMVTYINDKYGDRGWGGLGPTQELIDAFEMADGTPATQYSQAPADQVFDINTCGIYEGREPRFYANIVFHGSQIFFNADKGAVTVDRYLMDTPDKGDGSLTGYNVWKWIDYDNYNYPYAGAGSPDFSTNWIILRYAEIYLNDAEARLETGDVEGARKAVNMIRQRVGLPDLTESDPEKLRELIRKERRIEFAFEEQRFYDVRRWKIGPETQTTLHGVRFVSPTEFKVTKTDIRTWNDRLYLTPVPHDEIVRSSVLKQNLGY
**Q.** What does the source list for B1?
**A.** glycan array binding signal (z-score) [1]: -0.401; glycan array binding signal (z-score) [2]: 0.261; glycan array binding signal (z-score) [3]: 0.758; glycan array binding signal (z-score) [4]: 0.249; glycan array binding signal (z-score) (Gal6S(b1-4)Glc6S): 1.46; glycan array binding signal (z-score) [5]: -0.667; glycan array binding signal (z-score) [6]: 3.4; glycan array binding signal (z-score) (Glc(b1-4)Glc): -0.686; glycan array binding signal (z-score) [7]: 1.91; glycan array binding signal (z-score) [8]: 0.147; glycan array binding signal (z-score) [9]: -0.553; glycan array binding signal (z-score) [10]: 0.978; glycan array binding signal (z-score) [11]: 0.246; glycan array binding signal (z-score) [12]: 0.43; glycan array binding signal (z-score) [13]: 5.05; glycan array binding signal (z-score) [14]: 3.41; glycan array binding signal (z-score) [15]: 3.29; glycan array binding signal (z-score) [16]: 0.23; glycan array binding signal (z-score) [17]: -0.339; glycan array binding signal (z-score) [18]: -0.036; glycan array binding signal (z-score) [19]: 5.89; glycan array binding signal (z-score) [20]: -0.647; glycan array binding signal (z-score) [21]: 1.9; glycan array binding signal (z-score) [22]: -0.342
